Assay results published in PubChem BioAssay (NCATS).
Results filed as inconclusive are left out. Active and inactive are the calls of the source. Calls come from the whole dose curve; as a rule, active = well fitted curve in the direction sought with a large enough effect; inconclusive = small, poorly fitted or top-dose-only effect, or another doubt; inactive = no such curve, though single readings can be large; an effect the other way counts as inactive or inconclusive.

Tests used:
[1] = qHTS of pediatric cancer cell lines to identify multiple opportunities for drug repurposing: Primary screen for A673 cells (AID 1347092); note: nearly all actives have a fitted effect of over 45% in size
In short: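 Luminescence from CellTiter-Glo, taken after 15 min at room temperature, served as the proxy for metabolically active cells following 48 h treatment. Both potency and efficacy were taken from curves fitted to the titration data.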

[2] = qHTS of pediatric cancer cell lines to identify multiple opportunities for drug repurposing: Primary screen for SK-N-MC cells (AID 1347093); note: series mostly up to about 46 µM
In short: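 Metabolically active cells were quantified by ATP-dependent luminescence (CellTiter-Glo, 15 min at room temperature) following 48 h treatment. Cells had been plated at 500-1,000 per well and settled for 5 h beforehand.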

[3] = qHTS of pediatric cancer cell lines to identify multiple opportunities for drug repurposing: Primary screen for BT-37 cells (AID 1347094); note: series mostly up to about 57 µM
In short: (§1)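 Readout: CellTiter-Glo luminescence, 48 h treatment. Controls DMSO (neutral) and bortezomib 2.3 µM final (positive). Potency and efficacy taken from primary-screen concentration-response curves.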

[4] = qHTS of pediatric cancer cell lines to identify multiple opportunities for drug repurposing: Primary screen for NB-EBc1 cells (AID 1347095)
In short: as §1

[5] = qHTS of pediatric cancer cell lines to identify multiple opportunities for drug repurposing: Primary screen for U-2 OS cells (AID 1347096); note: nearly all actives have a fitted effect of over 50% in size
In short: (§2)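 Viability after 48 h compound treatment at 37C, 500-1,000 cells/well, read as ATP luminescence with CellTiter-Glo. Primary screens used 11-point (MIPE, 0.78 nM-46 µM) or 8-point (NPC, 0.59 nM-46 µM) final concentrations; follow-up screens used 11-point dilutions.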

[6] = qHTS of pediatric cancer cell lines to identify multiple opportunities for drug repurposing: Primary screen for Saos-2 cells (AID 1347097); note: nearly all actives have a fitted effect of over 40% in size
In short: as §1

[7] = qHTS of pediatric cancer cell lines to identify multiple opportunities for drug repurposing: Primary screen for SK-N-SH cells (AID 1347098); note: nearly all actives have a fitted effect of over 65% in size
In short: (§3)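 Cells (500-1,000/well) rested 5 h, then received compounds for 48 h; metabolically active cells were measured by CellTiter-Glo luminescence. Final concentrations spanned up to 46 µM (MIPE, 11-point) or 0.59 nM-46 µM (NPC, 8-point) in primary screens, 11-point in follow-ups.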

[8] = qHTS of pediatric cancer cell lines to identify multiple opportunities for drug repurposing: Primary screen for NB1643 cells (AID 1347099); note: nearly all actives have a fitted effect of over 50% in size
In short: as §1

[9] = qHTS of pediatric cancer cell lines to identify multiple opportunities for drug repurposing: Primary screen for LAN-5 cells (AID 1347100)
In short: as §2

[10] = qHTS of pediatric cancer cell lines to identify multiple opportunities for drug repurposing: Primary screen for Rh18 cells (AID 1347102); note: nearly all actives have a fitted effect of over 65% in size
In short: as §2

[11] = qHTS of pediatric cancer cell lines to identify multiple opportunities for drug repurposing: Primary screen for RD cells (AID 1347104); note: nearly all actives have a fitted effect of over 55% in size
In short: as §1

[12] = qHTS of pediatric cancer cell lines to identify multiple opportunities for drug repurposing: Primary screen for MG 63 (6-TG R) cells (AID 1347105); note: nearly all actives have a fitted effect of over 50% in size
In short: as §1

[13] = qHTS of pediatric cancer cell lines to identify multiple opportunities for drug repurposing: Primary screen for control Hh wild type fibroblast cells (AID 1347106);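 note: series mostly up to about 46 µM; a drop in luminescence marks cytotoxicity and a rise apparent proliferation; nearly all actives have a fitted effect of over 55% in size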
In short: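 Cells (500-1,000/well) in growth media were settled 5 h at 37 degrees C, then given compounds for 48 h. Viability was read as CellTiter-Glo luminescence. Primary runs used MIPE at 11 points (0.78 nM-46 µM) and NPC at 8 points (0.59 nM-46 µM); follow-ups used 11 points.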

[14] = qHTS of pediatric cancer cell lines to identify multiple opportunities for drug repurposing: Primary screen for Rh30 cells (AID 1347107); note: series mostly up to about 46 µM; nearly all actives have a fitted effect of over 75% in size
In short: as §2

[15] = qHTS of pediatric cancer cell lines to identify multiple opportunities for drug repurposing: Primary screen for Rh41 cells (AID 1347108);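 note: series mostly up to about 46 µM; luminescence drop marks cytotoxic hits; nearly all actives have a fitted effect of over 70% in size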
In short: as §1

[16] = qHTS of pediatric cancer cell lines to identify multiple opportunities for drug repurposing: Primary screen for OHS-50 cells (AID 1347103); note: nearly all actives have a fitted effect of over 40% in size
In short: as §3

[17] = qHTS of pediatric cancer cell lines to identify multiple opportunities for drug repurposing: Primary screen for BT-12 cells (AID 1347101); note: nearly all actives have a fitted effect of over 25% in size
In short: as §3

Measured: Potency

CC(=O)[C@@]1(O)CC[C@H]2[C@@H]3CCC4=CC(=O)CC[C@]4(C)[C@H]3CC[C@@]21C
not listed: [16] | [17]
inactive: all other assays above

Nc1c2c(nc3ccccc13)CCCC2O (configuration not stated)
not listed: [13] | [17]
inactive: all other assays above

N[C@@H](COP(=O)(O)O)C(=O)O
not listed: [6] | [17]
inactive: all other assays above

FC(F)(F)c1ccccc1-n1ccnc1
not listed: [7] | [13] | [17]
inactive: all other assays above

CCCCNc1ccc(C(=O)OCCN(C)C)cc1
not listed: [12] | [16]
inactive: all other assays above

O=c1[nH]c(=O)n([C@H]2C[C@H](O)[C@@H](CO)O2)cc1Br
not listed: [17]
inactive: all other assays above

C[C@@H](O)[C@H]1C(=O)N2C(C(=O)O)=C(SCCN=CN)C[C@H]12
not listed: [6] | [12]
inactive: all other assays above

NC(=O)c1cn(Cc2c(F)cccc2F)nn1
not listed: [17]
inactive: all other assays above

CC(=O)Oc1cc(C(C)C)c(OCCN(C)C)cc1C
not listed: [6]
inactive: all other assays above

CCn1nc(C(=O)O)c(=O)c2cc3c(cc21)OCO3
not listed: [12]
inactive: all other assays above

CCN1CCc2nc(N)oc2CC1
inactive: all assays above

CNC1(C)C2CCC(C2)C1(C)C (configuration not stated)
not listed: [6] | [12] | [13]
inactive: all other assays above

CCCN(CCC)C(=O)C(CCC(=O)O)NC(=O)c1ccccc1 (configuration not stated)
not listed: [13]
inactive: all other assays above

O=C1CC2(CCCC2)CC(=O)N1CCCCN1CCN(c2ncccn2)CC1
inactive: all assays above

NC(=O)c1ncn([C@@H]2O[C@H](CO)[C@@H](O)[C@H]2O)c1O
not listed: [12] | [13]
inactive: all other assays above
